Assay results from PubChem BioAssay (NCATS).
Inconclusive results are not listed. Activity calls are given as the source filed them. Unless noted, calls come from the whole dose curve.

Columns and labels:
[1] = qHTS for Inhibitors of the Functional Ribonucleoprotein Complex (vRNP) of Lassa (LASV) Arenavirus: LASV Primary Screen - GLuc reporter signal (AID 1347082; calls by dose curve; tested in HEK293 reporter line; note: nearly all actives have a fitted effect of over 60% in size)
[2] = qHTS for Inhibitors of the Functional Ribonucleoprotein Complex (vRNP) of Lassa (LASV) Arenavirus: Viability assay - alamar blue signal for LASV Primary Screen (AID 1347083; calls by dose curve; tested in HEK293 reporter line; note: nearly all actives have a fitted effect of over 80% in size)
[3] = qHTS for Inhibitors of the Functional Ribonucleoprotein Complex (vRNP) of Lymphocytic Choriomeningitis Arenaviruses (LCMV): Viability assay - alamar blue signal for LCMV Primary Screen (AID 1347085; calls by dose curve; tested in HEK293 reporter line; note: nearly all actives have a fitted effect of over 80% in size)
[4] = target: Nucleoprotein (Lymphocytic choriomeningitis virus (strain Armstrong)) (UniProt P09992); experiment: qHTS for Inhibitors of the Functional Ribonucleoprotein Complex (vRNP) of Lymphocytic Choriomeningitis Arenaviruses (LCMV): LCMV Primary Screen - GLuc reporter signal (AID 1347086); note: nearly all actives have a fitted effect of over 70% in size
% is set by controls: 0 for no effect and ±100 for the full control effect.
Note: series mostly up to about 57 µM.

Nucleoprotein (Lymphocytic choriomeningitis virus (strain Armstrong)), sequence (P09992 whole entry, looked up): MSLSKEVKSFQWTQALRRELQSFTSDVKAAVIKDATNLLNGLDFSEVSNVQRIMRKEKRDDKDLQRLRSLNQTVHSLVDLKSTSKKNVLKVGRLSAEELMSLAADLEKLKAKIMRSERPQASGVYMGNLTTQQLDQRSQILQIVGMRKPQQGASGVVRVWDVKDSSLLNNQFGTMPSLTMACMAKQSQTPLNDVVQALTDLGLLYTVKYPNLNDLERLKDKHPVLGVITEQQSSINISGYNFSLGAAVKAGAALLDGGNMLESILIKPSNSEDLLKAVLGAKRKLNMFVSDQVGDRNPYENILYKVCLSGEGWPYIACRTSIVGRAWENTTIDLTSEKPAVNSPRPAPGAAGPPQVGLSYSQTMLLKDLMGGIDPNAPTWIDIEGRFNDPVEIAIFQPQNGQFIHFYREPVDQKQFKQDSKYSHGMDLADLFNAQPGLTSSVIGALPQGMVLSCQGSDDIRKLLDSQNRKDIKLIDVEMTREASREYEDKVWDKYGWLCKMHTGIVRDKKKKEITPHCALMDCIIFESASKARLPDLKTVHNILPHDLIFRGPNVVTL

CO[C@]12C[C@@H](COC(=O)c3cncc(Br)c3)CN(C)[C@@H]1Cc1cn(C)c3cccc2c13
inactive: Potency [1] | Potency [2] | Potency [3] | Potency [4]

CCN(CC)CCNC(=O)c1cc(S(C)(=O)=O)ccc1OC
inactive: Potency [1] | Potency [2] | Potency [3] | Potency [4]

C[N+](C)(C)CC(O)CC(=O)[O-] (stereo not drawn)
inactive: Potency [1] | Potency [2] | Potency [3] | Potency [4]

Cc1oc(=O)oc1COC(=O)[C@@H]1N2C(=O)[C@@H](NC(=O)[C@H](N)c3ccccc3)[C@H]2SC1(C)C
inactive: Potency [1] | Potency [2] | Potency [3] | Potency [4]

COc1ccc(O)cc1
inactive: Potency [1] | Potency [2] | Potency [3] | Potency [4]

COc1ccc(S(=O)(=O)Nc2nnc(CC(C)C)s2)cc1
inactive: Potency [1] | Potency [2] | Potency [3] | Potency [4]

CO/N=C(/C(=O)N[C@@H]1C(=O)N2C(C(=O)[O-])=C(C[n+]3ccn4ncccc43)CS[C@H]12)c1nsc(N)n1
inactive: Potency [1] | Potency [2] | Potency [3] | Potency [4]

C[C@@H](O)[C@H]1C(=O)N2C(C(=O)O)=C(SCCN=CN)C[C@H]12
inactive: Potency [1] | Potency [2] | Potency [3] | Potency [4]

Cc1nc(-c2ccc(Cl)cc2)oc1COC(C)(C)C(=O)O
inactive: Potency [1] | Potency [2] | Potency [3] | Potency [4]

CC(=O)NC(=O)c1ccccc1O
inactive: Potency [1] | Potency [2] | Potency [3] | Potency [4]

CC(=O)NCCCCCC(=O)O
inactive: Potency [1] | Potency [2] | Potency [3] | Potency [4]

O=C(O)Cc1ccc(OCCNC[C@H](O)c2ccccc2)cc1
inactive: Potency [1] | Potency [2] | Potency [3] | Potency [4]

CCCCN(CCCC)CCCOC(=O)c1ccc(N)cc1
inactive: Potency [1] | Potency [2] | Potency [3] | Potency [4]

CC(C)=CCC[C@@](C)(O)[C@H]1CC=C(C)CC1
inactive: Potency [1] | Potency [2] | Potency [3] | Potency [4]

CCOC(=O)c1ccc(O)cc1
inactive: Potency [1] | Potency [2] | Potency [3] | Potency [4]

CCCCC(CC)COC(=O)c1ccccc1O (stereo not drawn)
inactive: Potency [1] | Potency [2] | Potency [3] | Potency [4]

O=c1cc(O)c(Cl)c[nH]1
inactive: Potency [1] | Potency [2] | Potency [3] | Potency [4]

CCN(CC)CCNC(=O)c1ccc(N)cc1
inactive: Potency [1] | Potency [2] | Potency [3] | Potency [4]

COc1ccc(C(=O)NCc2ccc(OCCN(C)C)cc2)cc1OC
inactive: Potency [1] | Potency [2] | Potency [3] | Potency [4]

CC(=O)NS(=O)(=O)c1ccc(N)cc1
inactive: Potency [1] | Potency [2] | Potency [3] | Potency [4]

FC(F)(F)c1ccccc1-n1ccnc1
inactive: Potency [1] | Potency [2] | Potency [3] | Potency [4]

NC(=O)NS(=O)(=O)c1ccc(N)cc1
inactive: Potency [1] | Potency [2] | Potency [3] | Potency [4]

COc1cc(C(=O)N2CCCCCCC2)cc(OC)c1OC
inactive: Potency [1] | Potency [2] | Potency [3] | Potency [4]

Nc1ccc([N+](=O)[O-])c(C(F)(F)F)c1
inactive: Potency [1] | Potency [2] | Potency [3] | Potency [4]

Cc1scc2c1N(C(=O)CN1CCN(C)CC1)c1ccccc1NC2=O
inactive: Potency [1] | Potency [2] | Potency [3] | Potency [4]

CN=C(NC#N)NCCSCc1csc(N=C(N)N)n1
inactive: Potency [1] | Potency [2] | Potency [3] | Potency [4]

CO[C@@]1(NC(=O)C(C(=O)O)c2ccc(O)cc2)C(=O)N2C(C(=O)O)=C(CSc3nnnn3C)CO[C@@H]21 (stereo partly drawn)
inactive: Potency [1] | Potency [2] | Potency [3] | Potency [4]

O=C(CO)[C@@H](O)[C@H](O)[C@@H](O)CO
inactive: Potency [1] | Potency [2] | Potency [3] | Potency [4]

NC(N)=NCCN1CCCCCCC1
inactive: activity change, negative = inhibition [1] 1.43% [at 0.757 µM] | activity change, negative = reduced viability [2] 1.98% [at 0.757 µM] | activity change, negative = lower viability [3] 5.22% [at 0.757 µM] | activity change, negative = inhibition [4] -0.256% [at 0.757 µM]

O=C(O)CCCCCCCC(=O)O
inactive: Potency [1] | Potency [2] | Potency [3] | Potency [4]

NC(=O)NC(=O)Cc1ccccc1
inactive: Potency [1] | Potency [2] | Potency [3] | Potency [4]

NS(=O)(=O)c1cc(C(=O)O)cc(N2CCCC2)c1Oc1ccccc1
inactive: Potency [1] | Potency [2] | Potency [3] | Potency [4]

O=C(O)/C=C(\CC(=O)O)C(=O)O
inactive: Potency [1] | Potency [2] | Potency [3] | Potency [4]

CCn1cc(C(=O)O)c(=O)c2cnc(N3CCNCC3)nc21
inactive: Potency [1] | Potency [2] | Potency [3] | Potency [4]

N#CCC(=O)NN
inactive: Potency [1] | Potency [2] | Potency [3] | Potency [4]

Cn1c(=O)c2[nH]cnc2n(C)c1=O
inactive: Potency [1] | Potency [2] | Potency [3] | Potency [4]

CCN(CC)CCOC(=O)c1ccc(N)cc1
inactive: Potency [1] | Potency [2] | Potency [3] | Potency [4]
